# Experimental data: PubChem BioAssay AID485275 (NMMLSC, 2010)
# The campaign covered roughly 330,000 compounds. About 1,400 (0.42%) were called active. The sample as a whole holds a higher share of actives than the screen did. Values without a mark were called inactive.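 The calls were made as follows: active = plate passing quality check with inhibition over a set limit, or well fluorescence over plate mean plus 4 SD; inactive = the rest.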
# Assay: inhibitors of Candida efflux pumps in yeast, primary screen, S. cerevisiae, Nile Red, multiplex (AID 485275);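 also: Nile Red retained in pooled yeast measured as flow cytometry median fluorescence; 0% = buffer negative control and 100% = Enniatin B positive control; higher means more Nile Red kept so more efflux inhibition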
# Conditions: S. cerevisiae Candida pump triplex, at 10 µM, hits give high values
row,SMILES,inhibition
1,O=C(NCC1CCCO1)c1ccccc1-c1nc(-c2ccccc2Cl)no1 (stereo not drawn),-0.05%
2,CCCCCC(=O)Nc1ccc(C(=O)N/N=C/c2ccc([N+](=O)[O-])cc2)cc1,9.14% (active)
3,CC1CCCCC1NC(=O)Cn1c(=O)cnc2ccccc21 (stereo not drawn),-0.23%
4,COc1ccccc1-c1sc2ccccc2c1-c1ccc(Br)nc1,-0.34%
5,COc1cccc(N(CC(=O)NC2CCCC2)C(=O)Cn2nnc(-c3ccc(C)o3)n2)c1,-0.2%
6,O=C(OCc1ccc(Br)cc1)c1cccc(-c2nnc(-c3ccccc3)o2)c1,0.06%
7,O=C(COc1ccc(Cl)cc1)Nc1ccc2c(c1)OCO2,0.16%
8,CCCn1nc(C(=O)NNC(=O)CCOc2ccccc2OCC)c2ccccc2c1=O,-0.08%
9,Cc1ccc(C(=O)Nc2ccc(NC(=O)c3cccs3)cc2)c(C)c1,0.18%
10,CCn1c(=O)c(=O)n(CC)c2cc(S(=O)(=O)N3CCc4ccccc43)ccc21,-0.1%
11,CCN(CC(=O)Nc1cccc(S(N)(=O)=O)c1)Cc1nc2ccccc2c(=O)[nH]1,-0.01%
12,O=C(CCC(=O)N1CCCC1)Nc1ccc([N+](=O)[O-])cc1,0.32%
13,CC1=C(/C=C/C(C)=C/C=C/C(C)=C/C=C/C=C(C)/C=C/C=C(C)/C=C/C2=C(C)CCCC2(C)C)C(C)(C)CCC1,0.08%
14,O=C(NN1C(=O)C2C3C=CC(O3)C2C1=O)c1ccncc1 (stereo not drawn),0.07%
15,NNC(=O)COc1ccc(C2SCCS2)cc1,0.52% (active)
16,CCOC(=O)CNC(=O)/C=C/c1c(Cl)cccc1Cl,-1.16%
17,O=C(O)c1ccccc1-c1ccccc1C(=O)Nc1ccccc1Br,-0.16%
18,O=S(=O)(NCC1OCCc2ccccc21)c1ccccc1 (stereo not drawn),-0.08%
19,COc1ccc(-c2sc3ccccc3c2-c2ccc(OCCN3CCOCC3)cc2)cc1,0.31%
20,Cc1cc(/C=N/NC(=O)CC2(C)OCCO2)c(C)n1-c1ccc(Cl)c(Cl)c1,1.6% (active)
21,O=C(O)CCCCCCCCCC[n+]1ccccc1,0.3%
22,CN=C(c1ccccc1)c1c(C)cccc1C,23.6% (active)

row,SMILES,inhibition
1,CSCCC(NC(=O)COc1ccccc1)C(=O)OCCOc1ccc(F)cc1 (stereo not drawn),0.07%
2,Cc1cccc(-n2c(N)c(C(=O)N3CCN(C)CC3)sc2=S)c1,-0.2%
3,O=C(Cc1ccc(Br)cc1)N1CCN(c2ccccn2)CC1,11.1% (active)
4,O=C(CCC1CCCN(C(=O)Cc2ccc(F)cc2)C1)N1CCN(c2ccccn2)CC1 (stereo not drawn),-0.13%
5,CCCCN1C(=O)CCC(C(=O)O)C1c1ccc(OC)cc1 (stereo not drawn),0.12%
6,S=c1[nH]nc(-c2ccncc2)n1/N=C/c1ccccc1Cl,0.13%
7,COc1ccc(CCNS(=O)(=O)c2cn(C)nc2C)cc1,-0.02%
8,CC(/C=N/NC(=O)c1cc(-c2ccc3ccccc3c2)n[nH]1)=C\c1ccco1,0.5% (active)
9,CCn1c(SC(C)C(=O)Nc2ccc(N3CCOCC3)cc2)nnc1-c1ccco1 (stereo not drawn),0.21%
10,O=C(c1ccc(Cl)nc1)N1CCN(S(=O)(=O)c2ccc3c(c2)OCCO3)CC1,-0.06%
11,NNC(=O)CSc1nnc(-c2ccccc2)n1-c1ccccc1,0.17%
12,CCOc1ccc(NC(=O)CN(C)C(=O)COc2cccc(CC)c2)cc1OCC,0.06%
13,CCn1c(/C=C/c2ccc([N+](=O)[O-])o2)nc2ccccc2c1=O,1.26% (active)
14,C=CCNC(=O)c1sc(SC)cc1-c1ccc(Cl)cc1,-0.08%
15,CCCSc1ccc([C@H]2N[C@@](Cc3ccccc3)(C(=O)OC)[C@H]3C(=O)N(C)C(=O)[C@@H]23)cc1,0.02%
16,C=CC[C@H](CC(=O)NCCO)C(=O)N[C@@H](COC(=O)[C@@H](CC=C)Cc1ccc(F)cc1)Cc1c[nH]c2ccccc12,-0.26%
17,CCC(=O)Nc1ccc(S(=O)(=O)Nc2c(NC)c3ccccc3oc2=O)cc1,0.02%
18,COc1ccc(C2(C)NC(=O)N(CC(=O)c3ccc4c(c3)OCO4)C2=O)cc1 (stereo not drawn),0.11%
19,Cc1nn(C)cc1N1C(=O)c2cccc3c(N)ccc(c23)C1=O,0.48% (active)
20,O=C(Cc1ccccc1Cl)N1CCN(c2ccccn2)CC1,-0.02%
21,CCn1c(=O)c(C(=O)NCc2ccc3c(c2)OCO3)c(O)c2ccccc21,-0.11%
22,Cc1ccc(-n2c(C)cc(/C=N\NC(=O)CC(=O)NC(C)C)c2C)cc1,-0.13%

row,SMILES,inhibition
1,Nc1nc(O)c(CC(=O)O)s1,0.36%
2,O=C(N/N=C/C=C/c1ccccc1)C1CC1(c1ccccc1)c1ccccc1 (stereo not drawn),-0.21%
3,NC(=O)c1cc(S(=O)(=O)NCCCc2ccco2)cs1,-0.02%
4,Cc1ccc(C(=O)NCC(=O)OCc2nnc(-c3ccccc3)o2)cc1,0.08%
5,O=C(NCC(=O)N1CCN(c2ncc(C(F)(F)F)cc2Cl)CC1)c1ccc(Br)o1,-0.34%
6,Fc1ccccc1/C=N/n1c(-c2cccnc2)n[nH]c1=S,-0.01%
7,O=C(CNCc1ccc(F)cc1)Nc1ccccc1-c1ccccc1,-0.07%
8,O=C(CCNC(=O)c1ccc([N+](=O)[O-])cc1)Nc1ccccc1N1CCOCC1,0.19%
9,CC(C)C(=O)N1CCN(c2nc(-c3ccccc3)c3c(c2C#N)CC(C)(C)OC3)CC1,-0.13%
10,O=C(c1ccc(F)cc1)N1CCC(n2nnc3ccccc32)CC1,-0.14%
11,CCCc1nc(-c2ccccc2O)n(-c2ccccc2)n1,0.2%
12,O=C(CNC(=O)c1ccc(-c2ccccc2)cc1)OCc1ccc(Cl)cc1,17.2% (active)
13,CN1CCN(S(=O)(=O)c2ccc(NC(=O)C3CCCO3)cc2)CC1 (stereo not drawn),-0.16%
14,Cc1cc(C(=O)NNC(=O)c2cccc(S(=O)(=O)N3CCOCC3)c2)c2ccccc2n1,0%
15,CC(C)c1ccc2oc(=O)cc(CN3CCN(Cc4ccccc4)CC3)c2c1,-0.11%
16,Cc1ccc(C(=O)NCC(c2cccs2)N(C)C)cc1S(=O)(=O)N1CCOCC1 (stereo not drawn),0.37%
17,CCCNC(=O)N1CCC(c2ccc3c(c2)OCO3)CC1,0.01%
18,COc1ccc(Cc2nnc(SCC(=O)Nc3ccc(C)c(C)c3)o2)cc1OC,-0.04%
19,O=C(CCN1C(=O)C2C3C=CC(C3)C2C1=O)Oc1ccc2ccccc2c1 (stereo not drawn),0.01%
20,CC(C)N(c1ccccc1)c1ncnc(NCCC(=O)O)c1[N+](=O)[O-],0.29%
21,Clc1cccc(-c2nc3nc4ccccc4nc3n2Cc2ccco2)c1,-0.17%
22,COc1ccccc1/C=C/C=N/n1c(-c2ccc(Cl)cc2Cl)n[nH]c1=S,0.42% (active)

row,SMILES,inhibition
1,c1cnc(Nc2nc(-c3ccc4ccccc4c3)cs2)nc1,0.79% (active)
2,CCOc1ccccc1C1CC(c2cccc(NS(C)(=O)=O)c2)=NN1C(=O)c1ccccc1 (stereo not drawn),-0.18%
3,O=C(/C=C/c1c(Cl)cccc1Cl)NCc1ccccc1,24.9% (active)
4,Nc1ccc2nc3c(=O)[nH]c(=S)[nH]c3nc2c1,0.97% (active)
5,COc1ccc(Cc2nc3ccc(C(=O)N4CCC(N(C)C)C4)cc3o2)cc1 (stereo not drawn),-0.47%
6,CC(=O)C1(C)N(O)C(C)(C)C(c2cccs2)=[N+]1[O-] (stereo not drawn),-0.09%
7,CC(=O)c1ccc(N2CCN(C(=O)C3CCN(S(=O)(=O)c4ccc5c(c4)CC(C)N5C(=O)C4CC4)CC3)CC2)cc1 (stereo not drawn),40.5% (active)
8,Cc1ccc(C(=O)Nc2nc3ccc(Cl)cc3s2)o1,-0.17%
9,O=C(CN1C2CCC1CC(NC(=O)C1CC1)C2)NCc1ccccc1 (stereo not drawn),-0.03%
10,Cc1ccc(-c2nn(-c3ccc(F)cc3)cc2C(=O)NCC(c2cccs2)N2CCOCC2)cc1 (stereo not drawn),0.02%
11,CCN1CCN(c2ccc(S(=O)(=O)N3CCCCC3)cc2NC(=O)Cc2c(Cl)cccc2Cl)CC1,-0.36%
12,COc1ccc(C(=O)NC(=S)Nc2ccccc2N2CCN(S(C)(=O)=O)CC2)cc1OC,0.06%
13,O=C(NC(=S)Nc1ccc2oc(=O)ccc2c1)c1ccc(-c2cccc(Cl)c2Cl)o1,0.12%
14,COc1ccc(S(=O)(=O)N2CCCCCC2)cc1C(=O)N(C)Cc1cccc(OC)c1OC,0.1%
15,O=C(CSc1nnc(-c2cccnc2)n1Cc1ccco1)c1ccc(Cl)c(Cl)c1,0.84% (active)
16,CCN(CC(=O)Nc1c(F)cccc1F)C(=O)c1cnc(C)cn1,-0.12%
17,CCc1ccc(OCC(=O)OCC(=O)c2c(N)n(C)c(=O)n(C)c2=O)cc1,-0.05%
18,CSc1cccc(NC(=O)C2CCCN2S(=O)(=O)c2ccc3c(c2)CCC(=O)N3)c1 (stereo not drawn),0.16%
19,Cc1ccc(C)c(-n2nnnc2SCC(=O)c2c(N)n(C)c(=O)n(C)c2=O)c1,-0.07%
20,Cc1ccccc1OCC(=O)Nc1nc(C)c(C(=O)N(C)C)s1,-0.09%
21,COc1ccccc1CNC(=O)C1CCN(S(=O)(=O)c2ccc3c(c2)CC(C)N3C(=O)C2CC2)CC1 (stereo not drawn),0.09%
22,Cn1c(=O)c2c(nc(N3CCCCCC3)n2CC(O)COc2ccc(Cl)cc2)n(C)c1=O (stereo not drawn),0.11%
